Assay outcomes as filed in PubChem.
SMN2 splice enh: qHTS Assay for Enhancers of SMN2 Splice Variant Expression; AID 1458, 2008; 210,000 tested, 2.8% active; Potency, µM (titrated, usually from 46.1 µM), without a hit: top-dose activity change, positive = activation, actives largely listed as activators; HEK293 SMN2-luciferase splicing reporter, luminescence, 30-36 h; note: % of control where 0% means no effect; nearly all actives have a fitted effect of over 55% in size
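qHTS luciferase splicing reporter: luminescence rises when SMN2 exon 7 is included in transfected HEK293 cells. Compound exposure lasted 30-36 h at 37C, with 4.5 mM final sodium butyrate as control, followed by a ONE-Glo read.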
ELG1 genotoxic: qHTS screen for small molecules that induce genotoxicity in human embryonic kidney (HEK293T) cells expressing luciferase-tagged ELG1; HEK293T ELG1-luciferase reporter, luminescence, 16 h; Potency, µM (highest dose often 46 µM), for the others: at the highest dose activity change, positive = activation, usual class: activators; 330,000 tested, 1.3% active; AID 504466, 2011; note: % of control where 0% means no effect; nearly all actives have a fitted effect of over 60% in size
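16 hr compound incubation (37 °C, 5% CO2) of HEK293T cells carrying luciferase-tagged ELG1; luciferase then measured by ONE-Glo luminescence after 30 min at RT.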
p53 reactivator: qHTS assay for re-activators of p53 using a Luc reporter. Potency, µM (doses to about 92.2 µM), for inactives: top-dose activity change, positive = activation, hits mostly activators. H1299 p53-A138V BP100-luciferase reporter, luminescence, 24 h. 320,000 tested, 0.063% active; note: % of control where 0% means no effect; nearly all actives have a fitted effect of over 45% in size
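p53-null H1299 cells stably carrying temperature-sensitive p53-A138V and a BP100-luciferase reporter were pinned with compounds (4-point, 1:5 series) and held 24 hrs at 37 deg C. Luminescence was read 10 min after detection reagent.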
FLuc modulator: qHTS profiling assay for firefly luciferase inhibitor/activator using purifed enzyme and Km concentrations of substrates (counterscreen for miR-21 project); Potency, µM (top dose mostly 57.5 µM), for the others: at the top dose activity change, negative = inhibition, actives largely listed as inhibitors; Luciferin 4-monooxygenase (Photinus pyralis), P08659; purified FLuc, Km substrates, luminescence inhibition; 360,000 tested, 6.9% active;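 note: plate controls were vehicle for no effect and reference inhibitor for full effect; nearly all actives have a fitted effect of over 55% in size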
Target sequence (P08659 whole entry, looked up): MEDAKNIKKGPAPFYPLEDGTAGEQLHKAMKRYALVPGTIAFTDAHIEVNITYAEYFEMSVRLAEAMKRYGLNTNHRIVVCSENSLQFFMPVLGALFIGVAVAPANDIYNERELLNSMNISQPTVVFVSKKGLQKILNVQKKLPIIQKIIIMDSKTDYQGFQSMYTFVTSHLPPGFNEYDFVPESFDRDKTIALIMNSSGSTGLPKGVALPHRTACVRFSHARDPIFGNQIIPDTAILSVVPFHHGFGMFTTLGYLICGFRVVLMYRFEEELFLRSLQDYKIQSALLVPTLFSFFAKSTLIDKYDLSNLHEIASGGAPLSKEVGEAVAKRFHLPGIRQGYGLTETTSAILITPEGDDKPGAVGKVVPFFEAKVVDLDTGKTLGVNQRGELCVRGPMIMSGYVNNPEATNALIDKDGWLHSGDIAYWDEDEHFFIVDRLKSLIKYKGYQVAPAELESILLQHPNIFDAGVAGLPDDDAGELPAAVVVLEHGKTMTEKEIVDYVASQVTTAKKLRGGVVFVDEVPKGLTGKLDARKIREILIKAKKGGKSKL
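Purified P. pyralis luciferase, 10 nM final, with Km-level 10 uM D-luciferin and 10 uM ATP in 50 mM Tris acetate pH 7.5, 10 mM Mg acetate, 0.01% Tween-20, 0.05% BSA; 6-point qHTS titration about 60 µM downward; luminescence read.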
Rab9 prom act: qHTS Assay for Rab9 Promoter Activators. Huh7 Rab9 promoter-luciferase reporter, luminescence, 24 h. Potency, µM (series often up to 9.22 µM), for the others: at the top dose activation, negative = inhibition, hits mostly activators. 320,000 tested, 2.8% active; note: % of control where 0% means no effect; nearly all actives have a fitted effect of over 60% in size
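Steps: seed 1500 Huh7 Rab9-luc cells per well, rest 2 h at 37 °C; add compound in DMSO; incubate 24 h; add luciferase reagent, 10 min ambient; read luminescence.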
NPC1 promoter act: qHTS Assay for NPC1 Promoter Activators. Huh7 NPC1 promoter luciferase reporter, 24 h. AID 485313, 2010. Potency, µM (series often up to 9.22 µM), for the others: at the highest dose activation, usual class: activators. 320,000 tested, 2.4% active; note: % of control where 0% means no effect; nearly all actives have a fitted effect of over 60% in size
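Luminescence from an NPC1 promoter-driven luciferase reporter in stably transfected Huh7 cells was measured after 24 h compound treatment at 37 °C, followed by 10 min ambient incubation with luciferase detection reagent.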
* marks the source's active call; other numbers are inactive results; ? = inconclusive; . = no result given; [ ] = dose if it differs, or a comment. Sampled rows, rich in hits. Any-hit rate of the full collection: about 7.3%. Calls come from the whole dose curve; as a rule, active = well fitted curve in the direction sought with a large enough effect; inconclusive = small, poorly fitted or top-dose-only effect, or another doubt; inactive = no such curve, though single readings can be large; an effect the other way counts as inactive or inconclusive. Potency is the fitted concentration of half-maximal effect.

SMILES	SMN2 splice enh	ELG1 genotoxic	p53 reactivator	FLuc modulator	Rab9 prom act	NPC1 promoter act
Nc1ccc(-c2ccc3ccccc3n2)cc1	3.16µM*	.	.	.	1.3µM*	1.46µM*
CCOc1ccccc1NC(=O)Nc1cc(C(=O)NCc2ccc(C)cc2)ccc1N1CCCC1	.	.	.	-1.8%	.	.
c1ccc2c(c1)c1ccccc1n1c(-c3ccc4c(c3)OCO4)nnc21	.	-2.1%	8.0%	-17.2%	-5.6%	-0.1%
Cc1ccn2c(Nc3ccc4c(c3)OCO4)c(-c3ccco3)nc2c1	15.0%	.	.	6.01µM*	.	.
Cc1ccc(C)c(N2CCN(CCN3CCCCC3)CC2)c1	.	-5.5%	-3.2%	-2.5%	-9.3%	-1.5%
O=C(NC1CCCCC1)c1cc(-c2ccccc2O)on1	.	20.6µM*	?	?	?	?
CCOC(=O)c1csc(NC(=O)COc2ccc(Cl)cc2Cl)n1	-8.5%	0.3%	0.1%	23.9µM*	-7.9%	-2.1%
COC(=O)c1cc(NC(=O)c2cc3ccccc3o2)cc(C(=O)OC)c1	.	-8.3%	-10.8%	?	10.2%	-4.1%
CCc1ccc(OCC(=O)N/N=C\c2ccco2)c([N+](=O)[O-])c1	3.4%	10.9%	?	10.7µM*	6.0%	11.1%
CCc1cc(C=NC2CCCCC2)c(O)s1	17.9%	13.1%	?	?	3.55µM*	?
Nc1ccc(C(=O)N/N=C/c2c[nH]c3ccccc23)cc1	.	6.2%	5.2%	13.5µM*	3.3%	5.7%
CC(C)c1ccc(NC(=O)Cc2ccc(NC3=NC4CS(=O)(=O)CC4S3)cc2)cc1 (stereo not drawn)	.	13.2%	20.9%	21.3µM*	18.9%	1.9%
COc1ccc(-c2cc(C(=O)Nc3ccc4c(c3)OCO4)no2)cc1	4.8%	6.5%	6.9%	2.3%	-1.6%	1.0%
NC(=S)N/N=C/c1c[nH]c2ccccc12	.	8.4%	6.0%	-15.9%	7.2%	2.1%
Cc1cccc(-c2noc(-c3ccccc3C(=O)NCc3ccco3)n2)c1	.	1.3%	10.1%	9.53µM*	?	?
COc1ccccc1C(=O)Nc1ccc(OCC(=O)N2CC(C)OC(C)C2)cc1 (stereo not drawn)	.	9.0%	?	5.36µM*	-5.2%	-0.3%
COc1ccccc1CNC(=O)COc1ccccc1OC	-6.3%	-0.4%	-6.4%	3.6%	-1.0%	-2.3%
Cc1nn(-c2nc3ccccc3s2)c(N)c1-c1ccccc1	7.08µM*	?	22.4µM*	1.9µM*	2.24µM*	2.51µM*
Cc1cc2ccc(OC(=O)c3ccc(N=C(N)N)cc3)cc2oc1=O	1.3%[9.22 µM]	.	.	.	.	.
Cc1cc(C)n(-c2nc3cc(Cl)ccc3nc2N2CCN(c3cccc(C)c3C)CC2)n1	-11.4%	.	.	-1.0%	.	.
Cc1ccc2c(c1)COc1c3ccc(C(=O)NCCO)cc3nn1-2	.	14.6µM*	6.8%	4.78µM*	1µM*	1.12µM*
COc1ccc(-c2cc(C(=O)NC3CC3)c3ccccc3n2)cc1	.	-1.2%	2.1%	21.3µM*	-1.5%	-3.7%
O=C(NCc1ccc(Cl)cc1)c1cnc2sc(N3CCCCCC3)nn2c1=O	.	.	.	-1.2%	.	.
COc1ccc(-c2nc(-c3ccccc3)oc2Nc2ccccc2C)cc1	8.2%	.	.	.	.	.
CCn1c(SCC(=O)c2cc(C)n(-c3ccc(C(=O)OC)cc3)c2C)nnc1-c1cccnc1	-6.8%	-16.8%	-0.5%	15.1µM*	-3.5%	-1.5%
SMILES	SMN2 splice enh	ELG1 genotoxic	p53 reactivator	FLuc modulator	Rab9 prom act	NPC1 promoter act
O=C(Nc1ccc(N2CCCCC2)cc1)c1ccccc1	1.41µM*	?	8.2%	1.9µM*	0.282µM*	0.398µM*
CCOc1ccc(NC(=O)CN2C(=O)CC(C)Sc3ccccc32)cc1 (stereo not drawn)	-6.7%	.	.	-0.8%	.	.
COc1ccc(CCNC(=O)C2CC(c3ccccc3[N+](=O)[O-])=NO2)cc1 (stereo not drawn)	26.7%	20.9%	15.7%	19µM*	?	?
CSc1nc2sc3c(c2c(=S)[nH]1)CC(C)(C)OC3	.	-1.9%	1.3%	19µM*	17.3%	2.5%
CCn1c(O)c(N=NC(=O)C(O)c2ccccc2)c2ccccc21 (stereo not drawn)	.	3.7%	-6.6%	6.1%	-1.7%	1.2%
CCOC(=O)C(=O)c1c(-c2ccccc2)nc2ccccn12	16.7%	-4.7%	-3.2%	-6.9%	11.5%	-0.7%
Cc1ccc(C)c(NC(=O)c2cnc(N3CCCC3)nc2C)c1	.	.	.	1.6%	.	.
Cc1ccc2nc(-c3ccc(NC(=O)CN4C(=O)c5ccccc5C4=O)cc3)sc2c1	2.82µM*	9.2µM*	?	2.69µM*	3.98µM*	?
O=C(Nc1ccc(N2CCCC2)cc1)c1cccc(-c2cc3ccccc3oc2=O)c1	-18.0%	-1.7%	-3.0%	10.7µM*	0.9%	5.9%
O=C1CCCC/C1=C\Nc1ccccc1C(=O)O	-5.8%	3.3%	?	-14.5%	2.1%	-2.8%
O=C(O)NCC1CCCCC1 (tested in a mixture with another compound)	-8.2%[9.22 µM]	.	.	.	.	.
CSc1nc(/C=C2\C=Nc3ccccc32)c(O)n1C	?	13.4%	28.9%	13.5µM*	15.2%	0.2%
O=c1[nH]c2ccccc2c2cn(-c3ccccc3)nc12	.	?	18.6%	13.5µM*	?	2.82µM*
CCCC1(C)Nc2ccccc2-c2nc3ccccc3n21 (stereo not drawn)	-5.4%	18.4%	?	19µM*	?	23.3%
COc1ccccc1CNc1cc(C)nc2nc(-c3ccc(C)cc3)nn12	.	.	.	6.01µM*	.	.
Cc1cc(C(=O)N2CCCC(C(=O)c3ccc4ccccc4c3)C2)n(C)n1 (stereo not drawn)	-6.1%	-7.2%	-3.2%	6.2%	-9.0%	-4.3%
C/C(O)=C1\C(=O)[C@@H]2[C@H]3c4c[nH]c5cccc(c45)C[C@H]3C(C)(C)N2C1=O	-4.7%	.	.	.	.	.
O=C(Nc1cccc(NC(=O)c2ccccc2Cl)c1)c1cccc(Br)c1	-10.7%	.	.	1.1%	.	.
COc1cccc(-c2nn(-c3ccccc3)cc2/C=C(/NC(=O)c2ccccc2)C(=O)O)c1	.	1.5%	-1.2%	26.9µM*	-1.3%	-0.5%
Clc1ccc(-c2cnn3c(-c4ccncc4)ccnc23)cc1	3.16µM*	23.1%	?	0.953µM*	0.355µM*	0.501µM*
CCc1cc2c(=O)c(-c3ccc4c(c3)OCCO4)coc2cc1OC(=O)c1ccco1	?	1.46µM*	?	1.07µM*	2µM*	1.78µM*
CCc1c(C)sc2c1CCN(Cc1cccc(F)c1)C2c1ccccc1 (stereo not drawn)	.	.	.	-6.4%	.	.
O=C(CCl)Nc1ccc(-c2ccccc2)cc1	-60.8%	-9.2%	-15.0%	-5.7%	-47.1%	-46.1%
